# Assay results from PubChem BioAssay AID504834 (National Center for Advancing Translational Sciences (NCATS), 2011).
# The campaign covered roughly 320,000 compounds. About 22,000 (6.9%) were called active. Another 27% or so got no clear call; they are omitted. Many of the other results were omitted from the sample, so actives are more common in it than they were. A number with no mark means an inactive call. Calls come from the whole dose curve; as a rule, active = well fitted inhibition curve with a large enough effect; inconclusive = small, poorly fitted or top-dose-only effect, or another doubt; inactive = no such curve, though single readings can be large or run the other way.
# Assay: Primary qHTS for delayed death inhibitors of the malarial parasite plastid, 96 hour incubation
# Conditions: P. falciparum luciferase reporter growth; series mostly up to 28.7 µM; activity change, negative = inhibition: at the top concentration
# Description: The goal of this screen is to discover new antimalarial compounds that act by inhibiting the development of the apicoplast in the malarial parasite Plasmodium falciparum. The biochemical processes that make this organelle essential for erythrocytic stage parasites are not well understood. However, antibiotics such as azithromycin and tetracycline, which target the apicoplast translational machinery, have a potent antimalarial effect.
# We have developed a cell-based assay that measures parasite growth based on the expression of an integrated copy of a firefly luciferase reporter. To detect small molecules that cause this "delayed death" phenotype, erythrocytes infected with the luciferase-expressing parasites were incubated with compounds for either one or two generations, corresponding to 48 and 96 hours, respectively. Compounds that inhibit parasite growth in the second generation, but not the first, should be enriched in antimalarials that target the apicoplast. Growth inhibition is detected by a decrease in luciferase activity.
# Assay Provider: David Fidock and Eric Ekland, Columbia University
# Keywords: NIH Roadmap, MLPCN, MLI, MLSMR, qHTS, NCGC, qHTS, malaria, luciferase, viability
# Four microliters of infected erythrocytes (2% hematocrit, 0.05% parasitemia final concentration) in culture medium were dispensed and the plates incubated for 96 hours at 37 C in 5% CO2. Two microliters of luciferase detection reagent was added and luminescence was detected by a ViewLux (PerkinElmer) reader.
# % is set by controls: 0 for no effect and ±100 for the full control effect; potency is the fitted concentration of half-maximal effect.
Compound,"activity change, negative = inhibition [%]",Potency
COc1ccc(NC(=O)CS(=O)(=O)c2ccccc2)cc1,0.182,
COc1ccc2cc(C3=CC(=O)C[C@H](c4ccc5c(c4)OCO5)C3)ccc2c1,-36.2,
O=C(N=C1SC2CS(=O)(=O)CC2N1c1cc(Cl)ccc1Cl)C1CC1 (stereo not given),27.7,
Cc1ccc(OCCOCCOc2ccc(Br)cc2/C=N\NC(=O)c2ccncc2)cc1,,5.22 µM (active)
Fc1ccc(/C=N/n2c(COc3ccccc3)n[nH]c2=S)cc1,4.78,
COc1ccc(-c2nc3c(s2)CCc2onc(-c4ccc(OC)cc4)c2-3)cc1,12.4,
Cc1ccc(C)c(Cn2cnc3c(oc4ccccc43)c2=O)c1,,2.08 µM (active)
Cc1cc(-c2csc(N)n2)c(C)n1Cc1ccccc1,-16.6,
O=C(CSc1ccc(-c2ccc(-n3cccn3)cc2)nn1)Nc1ccc([N+](=O)[O-])cc1,155,
CCN(CC)CCN(C(=O)c1ccc(S(=O)(=O)N2CCOCC2)cc1)c1nc2cc3c(cc2s1)OCCO3,24.7,
Cc1ccc(C(=O)N/C(=C\c2ccco2)C(=O)NC2CCS(=O)(=O)C2)cc1 (stereo not given),38.1,
CCc1nc2sc(C(=O)O)c(N)c2c2c1CCCC2,-8.46,
O=C1COc2ccc(S(=O)(=O)Nc3ccc(OC(F)(F)F)cc3)cc2N1,61.4,
COc1cc(OC)cc(C(=O)Nc2ccc(S(=O)(=O)Nc3cc(C)on3)cc2)c1,-24.9,
CC(=O)Nc1cccc(C(=O)OCC(=O)NCc2cc(C)c(O)c(C)c2)c1,96.7,
COc1ccc(C(O)(C2CCCCC2)C(CN2CCCC2)c2ccccc2)cc1 (stereo not given),-22.6,
CCCc1nc2c(c(=O)c3ccccc3n2C)c(=O)n1-c1cc(C)cc(C)c1,,5.86 µM (active)
CC(=O)NC(Cc1c[nH]c2ccccc12)C(=O)NCCc1ccccc1 (stereo not given),26.3,
CCS(=O)(=O)c1ccc(-c2cccc(NC(=O)c3ccc(Br)o3)c2)nn1,1.83,
CCCCCCSc1ccc([C@@H]2[C@@H]3C(=O)N(CC)C(=O)[C@@H]3[C@]3(C(=O)OC)CCCCN23)cc1OC,,6.57 µM (active)
COc1ccc(NC(=O)c2cc([N+](=O)[O-])ccc2NC(=O)CNC2CCCCC2C)c(OC)c1 (stereo not given),34.8,
CN(CCO)c1ccc(/C=N/Nc2nncc3ccccc23)cc1,16.9,

Compound,"activity change, negative = inhibition [%]",Potency
CN(Cc1ccccc1)C(=O)CSc1nc2ccccc2[nH]1,9.42,
O=C(NC1CCN(S(=O)(=O)c2ccc(F)cc2)CC1)c1ccccc1,12,
CCOc1ccc(NC(=O)Nc2ccc(N(C)C(C)=O)cc2)cc1,,16.5 µM (active)
Cc1ccc(C(=O)NNc2ncnc3ccccc23)cc1,-13.1,
CC1Cc2ccccc2N1S(=O)(=O)c1cccc(C(=O)NCC(c2ccco2)N2CCCC2)c1 (stereo not given),,1.85 µM (active)
CC(C)C(=O)N1CC(=O)Nc2ccc(F)cc2C1c1ccc(F)cc1 (stereo not given),17.2,
O=C(/C=C/c1ccccc1Cl)Nc1ccc(S(=O)(=O)Nc2ncccn2)cc1,5.65,
CCn1c(SCC(=O)Nc2ccc3c(c2)OCCO3)nnc1C(C)C,48.3,
Cc1ccccc1CC1(CO)CCCN(Cc2ccc3c(c2)OCCO3)C1 (stereo not given),,14.7 µM (active)
COc1ccccc1N1CCN(C(=O)c2ccc(S(=O)(=O)N3CCCCC3)cc2)CC1,0.287,
COC(=O)c1ccc(COC(=O)c2c(C)nn(Cc3ccccc3Cl)c2Cl)o1,-79.4,
O=C(Nc1ccccc1)N(Cc1cccnc1)Cc1ccco1,-7.92,
CC(=O)N=c1ncn(CC(COC(C)=O)OC(C)=O)c2nc[nH]c12 (stereo not given),,7.38 µM (active)
O=C(c1ccco1)N1CCN(C(=O)c2ccc(COc3ccc(F)cc3)o2)CC1,-1.91,
COc1ccc(CCNC(=O)CCc2ccccc2O)cc1OC,4.65,
c1ccc(-c2oc3ncnc(N4CCOCC4)c3c2-c2ccccc2)cc1,-6.25,
COc1ccc(C(=O)CCC(=O)Nc2ccc(Cl)cc2)cc1,37.7,
COc1ccc(CCNc2nc(-c3cccc(NC(C)=O)c3)cs2)cc1OC,4.61,
CC(=O)Nc1ccc(NC(=O)COC(=O)c2ccccc2C(=O)c2ccccc2)cc1,-7.56,
CC(C)=CCCC(C)CN1CCC(n2nccc2NC(=O)c2ccccc2)CC1 (stereo not given),,14.7 µM (active)
COc1ccccc1C(=O)N/C(=C/c1ccco1)C(=O)Nc1ccc(C(=O)O)cc1,7.14,
O=C(CN(CC1CCCO1)C(=O)CNS(=O)(=O)c1ccc(F)cc1)NCc1ccco1 (stereo not given),19.6,

Compound,"activity change, negative = inhibition [%]",Potency
O=C(CCC1CCCN(C(=O)Cc2ccc(F)cc2)C1)N1CCN(c2ccccn2)CC1 (stereo not given),-10.4,
Cc1ccc(-n2ncc3c(=O)[nH]cnc32)c(C)c1,,14.7 µM (active)
Cc1ccc(-n2c(N)c(C(=O)N3CCOCC3)sc2=S)c(C)c1,83.6,
CCOc1cc(C(=S)N2CCOCC2)ccc1O,,13.1 µM (active)
CC(CCc1ccccc1)NC(=O)COC(=O)c1ccc(F)cc1 (stereo not given),-9.38,
COc1ccccc1C(=O)Nc1ccnn1C1CCN(C(=O)C(C)(C)C)CC1,11.3,
CCOC(=O)c1c(-c2ccccc2)csc1NC(=S)NC(=O)c1ccccc1,38.7,
COC(=O)C1[C@H]2SC(C)(C)C(C(=O)OC)N2C(=O)N1Cc1nc2ccccc2s1 (stereo not given in full),-38.7,
N#Cc1c(C(F)(F)F)cc(-c2ccccc2)nc1SCC(=O)N1CCOCC1,20.9,
CC(=O)N1CCC(N(C(=O)Nc2ccc(Cl)cc2)C(C)C)CC1,-2.03,
O=C(C1CC(=O)N(C2CCCC2)C1)N1CCN(c2cccc(C(F)(F)F)c2)CC1 (stereo not given),-14.5,
C=CCn1c(SCC(=O)NC(=O)Cc2ccccc2)nc2ccccc2c1=O,3.17,
COc1cccc(NC(=O)CN(C)C(=O)/C=C/c2cn(-c3ccccc3)nc2-c2cccs2)c1,3.17,
O=S(=O)(c1ccc(SCc2ccc(Br)cc2)nc1)N1CCOCC1,-31.3,
CCN(CC(=O)NCCc1ccccc1)S(=O)(=O)c1ccc(C)cc1,4.36,
O=C(C1CCN(Cc2ccc(Cl)cc2)CC1)N1CCN(Cc2ccc3c(c2)OCO3)CC1,4.83,
O=C(COC(=O)/C=C/c1ccc(OC(F)F)cc1)NC1CCCCC1,7.46,
CCn1ncc(C2=NOC(C(=O)N3CCN(c4ccccc4)CC3)C2)c1C (stereo not given),56.5,
O=C(CSc1cccc[n+]1[O-])c1ccc(-c2ccccc2)cc1,,8.28 µM (active)
N#CC1=C(N)OC2=C(C(=O)CCC2)C1C1CC=CCC1 (stereo not given),40.6,
CC(C)CN(C(=O)CSc1nncn1C)C1CCS(=O)(=O)C1 (stereo not given),45.5,
